# Measurements: the supplement of paper PMC9694430
# Legend:
# Experiment in all cases: thermal shift delta Tm vs DMSO control; higher = stronger stabilization (binding)
# Details in all cases: 12.5 µM; protein concentration 2 µM
# LOC_OS01G57100-cb003 = test system: LOC_OS01G57100-cb003
# In short: (§1)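 Thermal shift values come from differential scanning fluorimetry on purified rice kinase domains made in E. coli, with melting temperatures obtained from Boltzmann fits. Samples of 19.5 μl held 2 μM kinase, 100 mM potassium phosphate pH 7.5, 150 mM NaCl, 10% glycerol, 5 × SYPRO Orange and compound in DMSO, and were heated from 25°C to 95°C at 0.05°C/s. Each shift is a triplicate mean relative to the DMSO-only protein sample.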
# LOC_OS01G60330-cb001 = test system: LOC_OS01G60330-cb001
# In short: as §1
# LOC_OS01G60700-cb002 = test system: LOC_OS01G60700-cb002
# In short: as §1
# LOC_OS01G63280-cb003 = test system: LOC_OS01G63280-cb003
# In short: as §1
# LOC_OS01G67340-cb003 = test system: LOC_OS01G67340-cb003
# In short: as §1
# LOC_OS01G70970-cb002 = test system: LOC_OS01G70970-cb002
# In short: as §1
# LOC_OS02G07810-cb001 = test system: LOC_OS02G07810-cb001
# In short: as §1
# LOC_OS02G08530-cb003 = test system: LOC_OS02G08530-cb003
# In short: as §1
# LOC_OS02G14120-cb001 = test system: LOC_OS02G14120-cb001
# In short: as §1
# LOC_OS02G17970-cb001 = test system: LOC_OS02G17970-cb001
# In short: as §1
# LOC_OS02G45750-cb003 = test system: LOC_OS02G45750-cb003
# In short: as §1
# LOC_OS02G54510-cb004 = test system: LOC_OS02G54510-cb004
# In short: as §1
# LOC_OS03G04050-cb001 = test system: LOC_OS03G04050-cb001
# In short: as §1
# LOC_OS03G12390-cb001 = test system: LOC_OS03G12390-cb001
# In short: as §1
# LOC_OS03G27990-cb004 = test system: LOC_OS03G27990-cb004
# In short: as §1
# LOC_OS03G50450-cb001 = test system: LOC_OS03G50450-cb001
# In short: as §1
# LOC_OS03G50810-cb003 = test system: LOC_OS03G50810-cb003
# In short: as §1
# LOC_OS04G35114-cb001 = test system: LOC_OS04G35114-cb001
# In short: as §1
# LOC_OS04G38480-cb003 = test system: T1, LOC_OS04G38480-cb003
# T1 sequence (whole entry): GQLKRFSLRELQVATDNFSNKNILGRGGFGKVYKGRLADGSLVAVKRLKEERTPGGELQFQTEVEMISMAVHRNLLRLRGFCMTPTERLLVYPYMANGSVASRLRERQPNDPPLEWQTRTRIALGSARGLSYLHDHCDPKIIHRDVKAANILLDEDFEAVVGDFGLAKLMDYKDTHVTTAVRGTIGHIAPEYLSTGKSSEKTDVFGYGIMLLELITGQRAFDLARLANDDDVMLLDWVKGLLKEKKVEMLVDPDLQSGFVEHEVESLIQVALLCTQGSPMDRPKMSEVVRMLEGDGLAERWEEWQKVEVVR
# In short: as §1
# LOC_OS04G41100-cb001 = test system: T2, LOC_OS04G41100-cb001
# T2 sequence (whole entry): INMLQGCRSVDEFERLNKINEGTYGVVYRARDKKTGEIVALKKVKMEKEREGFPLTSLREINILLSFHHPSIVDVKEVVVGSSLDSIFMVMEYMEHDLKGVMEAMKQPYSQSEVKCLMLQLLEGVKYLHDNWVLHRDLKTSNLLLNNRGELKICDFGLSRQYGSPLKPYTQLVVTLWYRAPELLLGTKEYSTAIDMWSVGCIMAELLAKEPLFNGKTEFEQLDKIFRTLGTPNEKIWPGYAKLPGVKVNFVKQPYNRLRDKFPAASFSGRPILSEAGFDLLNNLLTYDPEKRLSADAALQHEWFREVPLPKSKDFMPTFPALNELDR
# In short: as §1
# 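Note: purified Escherichia coli-expressed rice kinase domain construct.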
Structure (SMILES),thermal shift delta Tm (LOC_OS01G57100-cb003) [°C],thermal shift delta Tm (LOC_OS01G60330-cb001) [°C],thermal shift delta Tm (LOC_OS01G60700-cb002) [°C],thermal shift delta Tm (LOC_OS01G63280-cb003) [°C],thermal shift delta Tm (LOC_OS01G67340-cb003) [°C],thermal shift delta Tm (LOC_OS01G70970-cb002) [°C],thermal shift delta Tm (LOC_OS02G07810-cb001) [°C],thermal shift delta Tm (LOC_OS02G08530-cb003) [°C],thermal shift delta Tm (LOC_OS02G14120-cb001) [°C],thermal shift delta Tm (LOC_OS02G17970-cb001) [°C],thermal shift delta Tm (LOC_OS02G45750-cb003) [°C],thermal shift delta Tm (LOC_OS02G54510-cb004) [°C],thermal shift delta Tm (LOC_OS03G04050-cb001) [°C],thermal shift delta Tm (LOC_OS03G12390-cb001) [°C],thermal shift delta Tm (LOC_OS03G27990-cb004) [°C],thermal shift delta Tm (LOC_OS03G50450-cb001) [°C],thermal shift delta Tm (LOC_OS03G50810-cb003) [°C],thermal shift delta Tm (LOC_OS04G35114-cb001) [°C],thermal shift delta Tm (LOC_OS04G38480-cb003) [°C],thermal shift delta Tm (LOC_OS04G41100-cb001) [°C]
N#C/C(=C\c1ccc(O)c(O)c1)C(=O)NCc1ccccc1 [AG-490 (Tyrphostin B42)],0.3,0.46,1.9,0.34,0.38,0.32,1.89,0.84,-0.01,1.7,0.05,0.41,0.78,0.12,0.27,-0.29,0.09,-0.45,0.47,0.43
CS(=O)(=O)N1CCN(Cc2cc3nc(-c4cccc5[nH]ncc45)nc(N4CCOCC4)c3s2)CC1 [Pictilisib (GDC-0941)],0.25,2.44,0.85,-0.25,-0.42,0.62,0.7,1.22,0.32,0.17,0.86,0.25,0.28,0.14,0.17,0.22,1.56,1.73,-0.11,0.72
COCC(=O)NC/C=C/c1ccc2ncnc(Nc3ccc(Oc4ccc(C)nc4)c(C)c3)c2c1,-0.71,0.77,0.69,-0.33,-0.68,0.44,0.15,0.52,-0.57,-0.14,0.33,-0.01,0.28,-0.25,-0.01,-0.22,-0.16,1.94,0.14,0.5
CN1CC(O)C2=C/C(=N/NC(N)=O)C(=O)C=C21 (stereo not given) [Carbazochrome],-0.08,0.07,0.11,-0.22,-0.39,0.31,-0.8,0.45,0.37,-0.48,0.38,0.29,0.65,0.05,0.64,0.96,0.41,-0.02,0.38,0.2
CNC(=O)CN1CCC(Oc2cc3c(Nc4cccc(Cl)c4F)ncnc3cc2OC)CC1 [Sapitinib (AZD8931)],0.77,0.15,0.56,0.07,-0.27,-0.1,0.32,0.51,2.09,-0.13,0.58,0.5,-0.02,0.79,0.05,0.05,0.22,3.22,0.11,0.35
C=CC(=O)Nc1ccc2ncnc(Nc3ccc(OCc4cccc(F)c4)c(Cl)c3)c2c1,5.43,8.4,1.59,0,4.19,3.43,2.95,1.07,2.45,2.87,2.15,0.29,1.39,2.82,1.09,1.56,1.76,1.62,4.58,1.61
